In PubChem BioAssay (Tox21):
Inconclusive results are not listed. Unmarked numbers belong to inactive results. Active and inactive are the calls of the source. Calls come from the whole dose curve; as a rule, active = well fitted curve in the direction sought with a large enough effect in the repeat runs; inconclusive = weak or mixed curves; inactive = no such curve, though single readings can be large; an effect the other way counts as inactive or inconclusive.

Test: qHTS assay to identify small molecule antagonists of the retinoid acid receptor (RAR) signaling pathway - cell viability counter screen (AID 1159551); note: nearly all actives have a fitted effect of over 35% in size
Conditions: C3RL4 cells viability, ATP luminescence (CellTiter-Glo), 6 h; series mostly up to 92.4 µM; activity change, negative = cytotoxicity: at the top concentration
Procedure, shortened: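 C3RL4 RARE-luciferase cells, 1,000/well, incubated overnight, then dosed with compound plus 1 uM retinol (final). After 6 hr at 37 C, viability read by CellTiter-Glo ATP luminescence following 30 min at room temperature.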
% is set by controls: 0 for no effect and ±100 for the full control effect.

| Compound | activity change, negative = cytotoxicity |
| --- | --- |
| Cc1cccc(C)c1NC(=O)CC12CCCN1CCC2 | 2.22% [at 42.5 µM] |
| C[C@@H]1C[C@H]2[C@@H]3C[C@H](F)C4=CC(=O)C(Cl)=C[C@]4(C)[C@@]3(F)[C@@H](O)C[C@]2(C)[C@@]1(O)C(=O)CO | -2.04% [at 42.5 µM] |
| C=CC(=O)OCCCl | 1.92% |
| C[N+]1(CC2COC(c3ccccc3)(c3ccccc3)O2)CCCCC1 (stereo not drawn) | -0.8% [at 19 µM] |
| CO[Si](C)(OC)c1ccccc1 | -1.92% |
| CC(C)[C@H]1CC[C@@H](C)CC1=O | -1% |
| Cc1nc(C2CCCCC2)c(-c2ccc(S(N)(=O)=O)c(F)c2)o1 | 0.384% [at 42.5 µM] |
| CCOC(=O)COC(=O)c1ccccc1C(=O)OCC | -0.446% |
| CCOC(=O)c1cnc2c(cnn2CC)c1NN=C(C)C | 0.3% [at 42.5 µM] |
| CC(=O)c1ccc2ccccc2c1 | 0.689% |
| COc1ccc2cc1Oc1cc3c(cc1OC)CC[N+](C)(C)[C@H]3Cc1ccc(cc1)Oc1c(OC)c(OC)cc3c1[C@@H](C2)[N+](C)(C)CC3 | 0.491% [at 42.5 µM] |
| O=S(=O)(O)c1cccc2ccccc12 | 0.459% |
| C1CCC2(CCCCO2)OC1 | 0.852% |
| C[C@H]1C[C@H]2[C@@H]3CCC4=CC(=O)C=C[C@]4(C)[C@H]3C(=O)C[C@]2(C)[C@@]1(O)C(=O)CO | -0.0814% [at 42.5 µM] |
| CC1=NN(c2cc(S(=O)(=O)O)ccc2Cl)C(=O)C1N=Nc1ccccc1 (stereo not drawn) | 2.91% |
| O=S(=O)(O)c1cccc(S(=O)(=O)O)c1 | 3.1% |
| Nc1ccncc1N | -0.517% [at 42.5 µM] |
| CCN(Cc1ccccc1)c1ccccc1 | -1.38% |
| CC[N+](CC)(CC(=O)Nc1c(C)cccc1C)Cc1ccccc1 (tested in a mixture with another compound) | -0.548% [at 42.5 µM] |

| Compound | activity change, negative = cytotoxicity |
| --- | --- |
| CN(C)CCCN(C)CCCN(C)C | 2.09% |
| Cc1ccnc(NS(=O)(=O)c2ccc(N)cc2)n1 | 0.185% [at 42.5 µM] |
| CCCCCCCCCCCCCCCCCCO | 0.185% [at 42.5 µM] |
| O=C(O)Cc1csc(-c2ccc(Cl)cc2)n1 | 0.167% [at 42.5 µM] |
| NC(=O)N1c2ccccc2CC(=O)c2ccccc21 | 0.823% [at 42.5 µM] |
| CCCCCC(C)N (stereo not drawn) | 3.98% [at 42.5 µM] |
| Nc1ccn([C@@H]2O[C@H](CO)[C@@H](O)[C@@H]2O)c(=O)n1 | 6.91% |
| CN1CCC(=C2c3ccccc3CCc3cccnc32)CC1 | 3.71% [at 42.5 µM] |
| CCCCc1nc(Cl)c(CO)n1Cc1ccc(-c2ccccc2-c2nn[nH]n2)cc1 | -0.209% [at 42.5 µM] |
| c1ccc2sc(SN3CCOCC3)nc2c1 | -0.434% [at 42.5 µM] |
| CCN(C=O)CC | -2.52% |
| CC(=O)C1CCCCC1=O (stereo not drawn) | 5.52% |
| COc1cc(-c2ccc(=O)[nH]n2)ccc1OC(F)F | 1.02% [at 42.5 µM] |
| CCCc1ncc(C[n+]2ccccc2C)c(N)n1 | 0.0239% [at 42.5 µM] |
| O=C(CO)[C@@H](O)[C@H](O)[C@H](O)CO | 0.195% |
| CC(CC=O)CC(C)(C)C (stereo not drawn) | 0.466% |
| Clc1cc(Cl)c(Cl)nc1Cl | 1.92% |
| CCNS(=O)(=O)c1ccc(C)cc1 | 1.8% |
| Cc1coc2ccccc2c1=O | 3.24% [at 42.5 µM] |

Test: qHTS assay to identify small molecule antagonists of the retinoic acid receptor (RAR) signaling pathway (AID 1159552; note: nearly all actives have a fitted effect of over 50% in size)
Conditions: C3RL4 RARE luciferase reporter, retinol-stimulated, 6 h; series mostly up to 92.4 µM; activity, negative = inhibition: at the top concentration
Procedure, shortened: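 C3RL4 RARE-luc cells, overnight plating; retinol 1 uM final added right after compound; 6 hr 37 C; luciferase read at 30 min RT.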

| Compound | activity, negative = inhibition |
| --- | --- |
| C=CC(=O)OCCCl | 10.5% |
| C[C@H]1C[C@H]2[C@@H]3CCC4=CC(=O)C=C[C@]4(C)[C@H]3C(=O)C[C@]2(C)[C@@]1(O)C(=O)CO | -3.37% [at 42.5 µM] |
| CC1=NN(c2cc(S(=O)(=O)O)ccc2Cl)C(=O)C1N=Nc1ccccc1 (stereo not drawn) | -6.33% |
| O=S(=O)(O)c1cccc(S(=O)(=O)O)c1 | -0.224% |
| c1ccc2sc(SN3CCOCC3)nc2c1 | 70.9% [at 42.5 µM] |
| CC(CC=O)CC(C)(C)C (stereo not drawn) | 61.1% |
| CCNS(=O)(=O)c1ccc(C)cc1 | 40.5% |

Test: qHTS assay to identify small molecule agonists of the retinoic acid receptor (RAR) signaling pathway (AID 1159553); note: potency is the fitted concentration of half-maximal effect
Conditions: C3RL4 RARE luciferase reporter, agonist, 6 h; series mostly up to 73.3 µM; activation: at the top concentration
Procedure, shortened: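 C3RL4 RARE-luciferase cells were seeded at 1,000/well and grown overnight at 37 C, then exposed to compounds for 6 hr at 37 C, 5% CO2. Luciferase reagent was added and luminescence was read after 30 min at room temperature.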

| Compound | activation | Potency |
| --- | --- | --- |
| C=CC(=O)OCCCl | -1.17% [at 94.8 µM] | – |
| C[N+]1(CC2COC(c3ccccc3)(c3ccccc3)O2)CCCCC1 (stereo not drawn) | -1.15% [at 34.3 µM] | – |
| COc1ccc2cc1Oc1cc3c(cc1OC)CC[N+](C)(C)[C@H]3Cc1ccc(cc1)Oc1c(OC)c(OC)cc3c1[C@@H](C2)[N+](C)(C)CC3 | -1.37% | – |
| CC1=NN(c2cc(S(=O)(=O)O)ccc2Cl)C(=O)C1N=Nc1ccccc1 (stereo not drawn) | – | 68.6 µM (active) |
| CCN(Cc1ccccc1)c1ccccc1 | -0.449% | – |
| Nc1ccn([C@@H]2O[C@H](CO)[C@@H](O)[C@@H]2O)c(=O)n1 | -3.16% | – |
| COc1cc(-c2ccc(=O)[nH]n2)ccc1OC(F)F | -8.99% | – |
| CCNS(=O)(=O)c1ccc(C)cc1 | -0.749% [at 94.8 µM] | – |
